High-throughput results: PubChem BioAssay, The Scripps Research Institute Molecular Screening Center
Hits are enriched below; roughly 3.5% of the tested compounds scored in any of these assays.
GPR151 activ – activators of human GPR151; hit rate 1% among 650,000; activation, % at 11.2 µM; Q8TDV0; PathHunter beta-arrestin GPR151 cells, luminescence; in the data active means activation above about 4.9%
TEAD-YAP block – TEAD-YAP interaction inhibition; HEK-TIYL cells, TEAD-Gal4/YAP UAS-luciferase luminescence; AID 1259422; hit rate 1.4% among 640,000; inhibition, % at 9.12 µM; in the data active means inhibition above about 32%
FBW7 activator – activators of human E3 ligase FBW7 | hit rate 0.13% among 650,000 | Q969H0 | AlphaScreen FBW7–phospho-cyclin E peptide binding, activator screen | normalized activity (activation), % at 26.1 µM; in the data active means normalized activity above about 1.9%;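 further: purified mutant Fbw7 with reduced substrate affinity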
MITF inh – inhibitors of human MITF. inhibition, % at 2.6 µM. AlphaScreen MITF homodimerization, bead proximity signal. hit rate 0.91% among 650,000. O75030. AID 1259374; in the data active means inhibition above about 50%
Target sequence (O75030 whole entry, looked up): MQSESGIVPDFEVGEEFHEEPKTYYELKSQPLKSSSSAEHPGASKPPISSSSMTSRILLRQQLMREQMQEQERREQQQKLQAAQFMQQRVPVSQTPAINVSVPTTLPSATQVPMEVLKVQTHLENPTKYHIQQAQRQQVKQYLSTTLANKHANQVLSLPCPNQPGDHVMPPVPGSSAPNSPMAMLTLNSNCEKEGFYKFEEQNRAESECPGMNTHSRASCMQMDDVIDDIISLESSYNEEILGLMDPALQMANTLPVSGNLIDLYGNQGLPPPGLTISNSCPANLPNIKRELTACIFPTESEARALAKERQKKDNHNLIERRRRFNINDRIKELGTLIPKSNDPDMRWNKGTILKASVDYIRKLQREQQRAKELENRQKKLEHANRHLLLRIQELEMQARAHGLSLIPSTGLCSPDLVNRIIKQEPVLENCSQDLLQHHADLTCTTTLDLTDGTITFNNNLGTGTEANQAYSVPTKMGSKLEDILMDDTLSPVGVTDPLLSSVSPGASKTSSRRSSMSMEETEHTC
GPR151 confirm – confirmation of human GPR151 activators | shares compounds with GPR151 activ | GPR151 PathHunter beta-arrestin cells, luminescence, 90 min; % of EA-reagent control over plate median | 6,700 tested, under 10 active | activation, % at 11.2 µM;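 active means mean percent activation across replicates above the confirmation screen cutoff of 4.91%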
GPR119 counter – GPR119 activation, counter-screen for GPR151 activators; shares compounds with GPR151 activ; GPR119 PathHunter beta-arrestin cells, luminescence, 90 min; 0 = compound-well median, 100 = enzyme-acceptor control; activation, % at 11.2 µM; hit rate 0.3% among 6,700;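 active means mean percent activation in the counterscreen above 29.09%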;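 further: counterscreen on off-target GPR119 to flag nonselective hits from the GPR151 activator screen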
Each line names hits and unclear results; the compound was inactive in the other large screens (follow-up assays come after a bar, where shown); ! = not active in a repeat.

Cn1c(=O)c2c(nc(NCCO)n2Cc2cccc(Br)c2)n(C)c1=O	none
CCCCN(C)Cc1c(C(=O)N2CCN(C3CCCCC3)CC2)nc2ccccn12	GPR151 activ 7.3 | GPR151 confirm inactive | GPR119 counter inactive
C/C(=N\O)c1oc2ccc3c(C)cc(=O)oc3c2c1C	none
O=C(O)C1CCCN1C(=O)NC1CCCCC1 (stereo not drawn)	GPR151 activ 4.9 | GPR151 confirm inactive | GPR119 counter inactive
COc1ccc(-c2cc(C(=O)N(C)Cc3ccccc3)on2)cc1OC	GPR151 activ 5.9 | GPR151 confirm inactive | GPR119 counter inactive
CNC(=S)N/N=C/c1ccccc1Oc1nc(OC)cc(OC)n1	none
Cc1ccc(-c2nnc(C3CCN(S(=O)(=O)c4ccc(Cl)s4)CC3)o2)cc1	GPR151 activ 7.0 | GPR151 confirm inactive | GPR119 counter inactive
O=C1NC(=O)N(CCC2=CCCCC2)C1=O	GPR151 activ 10.4 | GPR151 confirm inactive | GPR119 counter inactive
O=C(c1cccc([N+](=O)[O-])c1)N1CCCc2ccccc21	GPR151 activ 5.0 | GPR151 confirm inactive | GPR119 counter inactive
CC/C=C\C[C@H](O)/C=C/[C@H]1[C@H](O)CC(=O)[C@@H]1C/C=C\CCCC(=O)O	none (no result: TEAD-YAP block, FBW7 activator)
O=C(Cc1ccccc1)OCc1csc(-c2ccccc2)n1	none
CCCCN1C(=O)SC(Nc2ccc(F)cc2)C1=O (stereo not drawn)	GPR151 activ 8.2 | GPR151 confirm inactive | GPR119 counter inactive
COc1ccccc1NC(=O)NNC(=O)CCN1CCOCC1	none
CCOc1ccccc1CN1CCC(n2nccc2NC(=O)C(C)(C)C)CC1	GPR151 activ 6.8 | GPR151 confirm inactive | GPR119 counter inactive
O=[N+]([O-])c1ccccc1S(=O)(=O)Nc1ccc(S(=O)(=O)N2CCCCCC2)cc1	none
CC1=NN(c2ccc(Br)cc2)C(=O)/C1=C/c1ccc(C)s1	GPR151 activ 7.5 | GPR151 confirm inactive | GPR119 counter inactive
CCCCOc1ccc(-c2nn(-c3ccccc3)cc2/C=c2\sc3nc(=O)c(C)nn3c2=O)cc1C	none
COc1cc(Cn2c(C)cc(O)cc2=O)cc(OC)c1OC	none
COCC1CCCN(Cc2c(C(=O)N3CCCN(C)CC3)nc3sccn23)C1 (stereo not drawn)	none
COc1cccc(/C=N/NC(=O)c2ccc(-n3c(C)ccc3C)cc2O)c1O	GPR151 activ 5.4, MITF inh 64 | GPR151 confirm inactive | GPR119 counter inactive
COc1ccc2c(c1)O/C(=C\c1ccc(OC)c(OC)c1)C2=O	GPR151 activ 5.5 | GPR151 confirm inactive | GPR119 counter inactive
CCc1ccccc1OCCCCNCCO	none
CCOC(=O)C1CCCN(CCC(C)c2ccccc2)C1 (stereo not drawn)	GPR151 activ 8.1 | GPR151 confirm inactive | GPR119 counter inactive
CCN1CCc2c(sc(NC(=O)c3ccc(S(=O)(=O)N(CC)CC)cc3)c2-c2nc3ccccc3s2)C1	none
Clc1ccc(Cl)c(OCCCCN2CCNCC2)c1	none
COc1ccccc1CN1CCNC(=O)C1CC(=O)N1CCN(C2CCCC2)CC1 (stereo not drawn)	none
O=C(NCc1ccc(Cl)cc1)C1CCC(Cn2c(=S)[nH]c3ccsc3c2=O)CC1 (stereo not drawn)	GPR151 activ 7.0 | GPR151 confirm inactive | GPR119 counter inactive
COc1ccccc1C(=O)Nc1nc(-c2cc3ccccc3oc2=O)cs1	none
O=C(Cn1nnc(-c2ccc([N+](=O)[O-])cc2)n1)NCC1CC1	GPR151 activ 5.9 | GPR151 confirm inactive | GPR119 counter inactive
COC(=O)c1ccccc1NC(=O)CSc1nc2ccccc2c(=O)[nH]1	none
CCOc1ccc(-n2c(=S)sc3c(=O)n(-c4ccc(F)cc4)c(SCC(=O)NCc4ccco4)nc32)cc1	none
NC(=O)CSc1nnc(Cc2ccccc2)n1-c1ccc(F)cc1	GPR151 activ 6.0 | GPR151 confirm inactive | GPR119 counter inactive
COc1cccc2cc(-c3cn4ccc(C)cc4n3)c(=O)oc12	none
CC(=O)c1ccc(N2C(=O)C3C(C2=O)C2(CO)C=CC3(C)O2)cc1 (stereo not drawn)	GPR151 activ 5.5 | GPR151 confirm inactive | GPR119 counter inactive
O=C(Nc1cc(Cl)c(Cl)cc1Cl)c1cnc2n(c1=O)CCS2	GPR151 activ 7.7 | GPR151 confirm inactive | GPR119 counter inactive
COc1ccc(S(=O)(=O)N(CC(=O)N2CCCC2)c2ccc(C)cc2)cc1	GPR151 activ 11.7 | GPR151 confirm inactive | GPR119 counter inactive
CCOC(=O)N1CCN(Cc2cc(=O)oc3ccc(OC)cc23)CC1	GPR151 activ 14.2 | GPR151 confirm inactive | GPR119 counter inactive
O=C(Oc1ccc(/C=N/N2C(=O)c3ccccc3C2=O)cc1[N+](=O)[O-])c1ccccc1	none
Cc1ccc(N2C(=O)C3CCCCC3C2=O)cc1F (stereo not drawn)	GPR151 activ 8.1 | GPR151 confirm inactive | GPR119 counter inactive
Cc1cc(C)n(C(=O)CSc2ccc(Cl)cc2)n1	GPR151 activ 7.8 | GPR151 confirm inactive | GPR119 counter inactive
CS(=O)(=O)Nc1nc(CC(=O)O)cs1	GPR151 activ 5.2 | GPR151 confirm inactive | GPR119 counter inactive
COc1ccc(-c2nc(NC3CCN(Cc4ccccc4)CC3)c3ncn(C4CCCCC4)c3n2)cc1	GPR151 activ 5.8 | GPR151 confirm inactive | GPR119 counter inactive
CC(C)(Sc1cc(C(C)(C)C)c(O)c(C(C)(C)C)c1)Sc1cc(C(C)(C)C)c(O)c(C(C)(C)C)c1	GPR151 activ 11.4! | GPR151 confirm inactive | GPR119 counter inactive
Cc1c(Cl)cccc1NC(=O)c1ccc(N2C(=O)c3ccccc3C2=O)cc1	GPR151 activ 7.0 | GPR151 confirm inactive | GPR119 counter inactive
COC(=O)c1cc(S(=O)(=O)Nc2cccc(Br)c2)cn1C	none
CN(CCc1ccccc1)C1CCCN(Cc2cccnc2)C1 (stereo not drawn)	none
c1ccc(C(c2ccccc2)c2noc(C3CCNCC3)n2)cc1	GPR151 activ 6.9 | GPR151 confirm inactive | GPR119 counter inactive
COc1ccc(C(=O)/C=C/Nc2ccc(NC(C)=O)cc2)cc1	none
Cc1cc(C)c(S(=O)(=O)Nc2ccc(F)cc2)cc1C	none
NC(=O)c1ccccc1NC(=O)CCn1c(=O)oc2ccccc21	GPR151 activ 5.0 | GPR151 confirm inactive | GPR119 counter inactive
C=CCc1cc(Cl)ccc1OCCNCCOC	none
CCC(C)Oc1ccc(/C=C/c2nc(O)c([N+](=O)[O-])c(=O)[nH]2)cc1OC (stereo not drawn)	none
COC(=O)C1=C(NC(=O)c2cc(Cl)ccc2Cl)CCS1	none
O=C(CCc1nnc(C2(c3ccc(Cl)cc3)CCC2)o1)NCCCc1cccnc1	none
